From PubChem BioAssay AID1159580 (chemical genetic matrix, 2015)
Out of some 5,500 compounds screened, about 2,000 (36%) were called active. Roughly 18% stayed inconclusive and do not appear here. Rule as the data show it: active = normalized growth mostly below about 0.91 (no sharp cut-off); inconclusive = no clear call, values can overlap the other calls; inactive = mostly above about 0.92. This is one part of the list.

Assay: chemical genetic growth profiling, strain panel (AID 1159580);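 also: tested at 20 µM; growth read once vehicle control cultures reached saturation at 30 °C; 1 = growth at the plate median or of vehicle wells; lower values mean less growth of the strain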
Details: growth OD

Measured: normalized growth

NCCCC[C@H](N[C@@H](CCc1ccccc1)C(=O)O)C(=O)N1CCC[C@H]1C(=O)O
inactive: S. cerevisiae deletion strains, locus YKL009W, strain mrt4, hits give low values 0.973 | S. cerevisiae deletion strains, locus YKL068W, hits give low values 0.99 | S. cerevisiae deletion strains, locus YKL085W, strain MDH1 (second series), hits give low values 0.993 | S. cerevisiae deletion strains, locus YKL085W, strain MDH1, hits give low values 0.993 | S. cerevisiae deletion strains, locus YKL160W, strain elf1, hits give low values 0.999 | S. cerevisiae deletion strains, locus YKL190W, strain CNB1, hits give low values 0.981 | S. cerevisiae deletion strains, locus YKR001C, strain vps1, hits give low values 1.01 | S. cerevisiae deletion strains, locus YKR026C, strain gcn3, hits give low values 1.04 | S. cerevisiae deletion strains, locus YKR091W, strain srl3, hits give low values 1.01 | S. cerevisiae deletion strains, locus YLL001W, strain dnm1, hits give low values 1 | S. cerevisiae deletion strains, locus YLL026W, hits give low values 0.994 | S. cerevisiae deletion strains, locus YLL041C, strain sdh2, hits give low values 0.97 | S. cerevisiae deletion strains, locus YLR027C, strain aat2, hits give low values 0.998 | S. cerevisiae deletion strains, locus YLR039C, strain RIC1, hits give low values 0.985 | S. cerevisiae deletion strains, locus YLR058C, strain SHM2, hits give low values 0.984 | S. cerevisiae deletion strains, locus YLR102C, strain apc9, hits give low values 0.996 | S. cerevisiae deletion strains, locus YLR113W, strain HOG1, hits give low values 1.01 | S. cerevisiae deletion strains, locus YLR221C, strain rsa3, hits give low values 0.981 | S. cerevisiae deletion strains, locus YLR258W, strain gsy2, hits give low values 1.01 | S. cerevisiae deletion strains, locus YLR262C, strain YPT6 (second series), hits give low values 1.01 | S. cerevisiae deletion strains, locus YLR262C, strain YPT6, hits give low values 0.94 | S. cerevisiae deletion strains, locus YLR268W, strain sec22, hits give low values 1 | S. cerevisiae deletion strains, locus YLR320W, strain mms22, hits give low values 1.03 | S. cerevisiae deletion strains, locus YLR330W, strain CHS5, hits give low values 0.994 | S. cerevisiae deletion strains, locus YLR342W, strain FKS1 (second series), hits give low values 1.05 | S. cerevisiae deletion strains, locus YLR342W, strain FKS1, hits give low values 1 | S. cerevisiae deletion strains, locus YLR357W, strain rsc2, hits give low values 1.04 | S. cerevisiae deletion strains, locus YLR370C, strain arc18, hits give low values 0.971 | S. cerevisiae deletion strains, locus YLR371W, strain rom2, hits give low values 1 | S. cerevisiae deletion strains, locus YLR384C, strain iki3, hits give low values 0.978 | S. cerevisiae deletion strains, locus YLR418C, strain cdc73, hits give low values 1 | S. cerevisiae deletion strains, locus YML016C, strain PPZ1, hits give low values 0.992 | S. cerevisiae deletion strains, locus YML032C, strain rad52, hits give low values 0.999 | S. cerevisiae deletion strains, locus YML120C, strain ndi1, hits give low values 0.976 | S. cerevisiae deletion strains, locus YML124C, strain tub3, hits give low values 0.995 | S. cerevisiae deletion strains, locus YMR058W, strain fet3, hits give low values 1.02 | S. cerevisiae deletion strains, locus YMR078C, strain ctf18, hits give low values 0.998 | S. cerevisiae deletion strains, locus YMR125W, strain sto1, hits give low values 1.04 | S. cerevisiae deletion strains, locus YMR129W, hits give low values 0.964 | S. cerevisiae deletion strains, locus YMR205C, strain PFK2, hits give low values 0.984 | S. cerevisiae deletion strains, locus YMR223W, strain ubp8, hits give low values 0.983 | S. cerevisiae deletion strains, locus YMR231W, strain pep5, hits give low values 1.02 | S. cerevisiae deletion strains, locus YMR307W, strain GAS1, hits give low values 1.05 | S. cerevisiae deletion strains, locus YNL067W, strain RPL9B, hits give low values 0.964 | S. cerevisiae deletion strains, locus YNL071W, strain lat1, hits give low values 1.02 | S. cerevisiae deletion strains, locus YNL128W, strain TEP1, hits give low values 0.989 | S. cerevisiae deletion strains, locus YNL153C, strain GIM3, hits give low values 0.955 | S. cerevisiae deletion strains, locus YNL183C, strain NPR1, hits give low values 0.96 | S. cerevisiae deletion strains, locus YNL209W, strain ssb2, hits give low values 1.01 | S. cerevisiae deletion strains, locus YNL233W, strain BNI4, hits give low values 0.975 | S. cerevisiae deletion strains, locus YNL248C, strain rpa49, hits give low values 1.01 | S. cerevisiae deletion strains, locus YNL250W, strain rad50, hits give low values 0.982 | S. cerevisiae deletion strains, locus YNL271C, strain bni1, hits give low values 0.997 | S. cerevisiae deletion strains, locus YNL298W, strain CLA4, hits give low values 0.993 | S. cerevisiae deletion strains, locus YNL307C, strain MCK1, hits give low values 1.01 | S. cerevisiae deletion strains, locus YNL322C, strain KRE1 (second series), hits give low values 1.02 | S. cerevisiae deletion strains, locus YNL322C, strain KRE1, hits give low values 0.993 | S. cerevisiae deletion strains, locus YNR049C, strain mso1, hits give low values 0.964 | S. cerevisiae deletion strains, locus YNR052C, strain pop2, hits give low values 1.01 | S. cerevisiae deletion strains, locus YOL006C, strain TOP1, hits give low values 0.922 | S. cerevisiae deletion strains, locus YOL012C, strain htz1 1.17 | S. cerevisiae deletion strains, locus YOL147C, strain pex11, hits give low values 0.988 | S. cerevisiae deletion strains, locus YOR001W, strain rrp6, hits give low values 0.967 | S. cerevisiae deletion strains, locus YOR061W, strain CKA2, hits give low values 0.956 | S. cerevisiae deletion strains, locus YOR069W, strain VPS5, hits give low values 0.998 | S. cerevisiae deletion strains, locus YOR070C, strain gyp1, hits give low values 0.941 | S. cerevisiae deletion strains, locus YOR080W, strain dia2, hits give low values 0.992 | S. cerevisiae deletion strains, locus YOR083W, strain WHI5, hits give low values 1.01 | S. cerevisiae deletion strains, locus YOR106W, strain vam3, hits give low values 1 | S. cerevisiae deletion strains, locus YOR136W, strain idh2, hits give low values 0.994 | S. cerevisiae deletion strains, locus YOR144C, strain elg1, hits give low values 0.998 | S. cerevisiae deletion strains, locus YOR184W, strain ser1, hits give low values 1 | S. cerevisiae deletion strains, locus YOR231W, strain MKK1, hits give low values 1.04 | S. cerevisiae deletion strains, locus YOR265W, strain rbl2, hits give low values 0.987 | S. cerevisiae deletion strains, locus YOR270C, strain vph1, hits give low values 1.04 | S. cerevisiae deletion strains, locus YOR290C, strain snf2, hits give low values 1.02 | S. cerevisiae deletion strains, locus YOR316C, strain cot1, hits give low values 1 | S. cerevisiae deletion strains, locus YPL051W, strain arl3, hits give low values 1.01 | S. cerevisiae deletion strains, locus YPL078C, strain atp4, hits give low values 1.02 | S. cerevisiae deletion strains, locus YPL106C, strain sse1, hits give low values 0.949 | S. cerevisiae deletion strains, locus YPL240C, strain hsp82, hits give low values 0.986 | S. cerevisiae deletion strains, locus YPL256C, strain CLN2, hits give low values 1.02 | S. cerevisiae deletion strains, locus YPR119W, strain clb2, hits give low values 0.994 | S. cerevisiae deletion strains, locus YPR141C, strain kar3, hits give low values 0.985 | S. cerevisiae deletion strains, locus YPR163C, strain tif3, hits give low values 0.988 | S. cerevisiae deletion strains, locus YPR167C, strain met16, hits give low values 0.999 | S. cerevisiae deletion strains, strain wtn01, hits give low values 0.998 | S. cerevisiae strains, strain wild type, hits give low values 0.982
